# Inconclusive results are not listed. Active and inactive are the calls of the source. The call rests on the fitted dose curve; in most records, active means well fitted inhibition curve with a large enough effect; inconclusive means small, poorly fitted or top-dose-only effect; inactive means flat fitted curve, though single readings scatter.
# Target: Ferritin light chain (Equus caballus) (UniProt P02791)
# Assay: Confirmation Assay for Identification of Novel General Anesthetics; further: nearly all actives have a fitted effect of over 40% in size
# Details: apoferritin 1-aminoanthracene fluorescence displacement
# In short: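 Horse apoferritin (10 uM) pre-loaded with 1-AMA (50% saturated, PBS) exposed to compounds 10 min at room temperature; loss of 1-AMA fluorescence (380/535 nm) scaled between free and bound ligand, curves fitted with Hill equation.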
# Potency means the concentration at half of the fitted maximal effect.
# Sequence of Ferritin light chain (Equus caballus) (P02791 2-175 limits assumed): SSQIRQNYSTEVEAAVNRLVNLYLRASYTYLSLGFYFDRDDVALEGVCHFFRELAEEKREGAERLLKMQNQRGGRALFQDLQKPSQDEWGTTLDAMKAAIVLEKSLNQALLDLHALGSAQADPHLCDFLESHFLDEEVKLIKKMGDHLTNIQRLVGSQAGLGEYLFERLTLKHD
row,SMILES,Potency
1,Cc1ccc(CNC(=O)CN2N=C(c3ccccc3)CCC2=O)cc1,5.19 µM (active)
2,CCc1ccc(NC(=S)N2CCCCCCC2)cc1,14.1 µM (active)
3,CC(C)CCNC(=O)CN1N=C(c2ccc(Cl)cc2)CCC1=O,5.19 µM (active)
4,O=C1CC(C2CCCO2)C(=O)N1c1cccc(Cl)c1 (stereo not drawn),14.1 µM (active)
5,CCCn1nnc(NC(=O)COc2ccc(C3CCCCC3)cc2)n1,12.6 µM (active)
6,O=C(COC(=O)c1ccccn1)NC12CC3CC(CC(C3)C1)C2,7.94 µM (active)
7,CC1CCCC(NC(=O)COC(=O)CCc2ccccc2)C1C (stereo not drawn),25.1 µM (active)
8,COC(=O)c1ccc(/C=N/NC(=O)CC(=O)NC2CCCCC2)cc1,7.08 µM (active)
9,CC1CCCCN1S(=O)(=O)Cc1ccccc1Cl (stereo not drawn),14.1 µM (active)
10,Cc1ccc(S(=O)(=O)NCCc2ccccc2)cc1,15.8 µM (active)
11,Nc1cc(Cl)ccc1Oc1ccc2ccccc2c1,15.8 µM (active)
12,Nc1ccc2nc(SCc3cccc(F)c3)sc2c1,28.2 µM (active)
13,Oc1ccc(Cc2ncc(C(F)(F)F)cc2Cl)cc1,15.8 µM (active)
14,Cn1cc([N+](=O)[O-])c(C(=O)Nc2ccc(C3CCCCC3)cc2)n1,14.1 µM (active)
15,O=C(COC(=O)CC1CC2CCC1C2)NC(=O)NC1CCCC1 (stereo not drawn),15.8 µM (active)
16,CC(C)c1ccccc1OCC(=O)N1CCCCCCC1,11.2 µM (active)
17,Nn1cnc2sc3c(c2c1=O)CCC3,31.6 µM (active)
18,O=C(NC1CCCCCCC1)c1ccc(Br)o1,17.8 µM (active)
19,Cc1cc(NS(=O)(=O)N(C)C)ccc1C(C)C,20 µM (active)

row,SMILES,Potency
1,O=S(=O)(NCCC1=CCCCC1)c1ccc(F)cc1,8.91 µM (active)
2,Cc1ccc(NC(=O)c2ccccc2)cc1OC(=O)c1ccccc1,28.2 µM (active)
3,CCc1ccc(NC(=O)C2(C)Cc3ccccc3C(=O)O2)cc1 (stereo not drawn),31.6 µM (active)
4,O=c1c2ccccc2nnn1Cc1ccccc1Cl,15.8 µM (active)
5,Cc1ccc(Cl)cc1NC(=O)C1COc2ccccc2O1 (stereo not drawn),20 µM (active)
6,CC1CCCC(NC(=O)COC(=O)c2ccc(N(C)C)cc2)C1C (stereo not drawn),7.08 µM (active)
7,C=C(C)C(=O)OC1(C(F)(F)F)Oc2cc(C)ccc2NC1=O (stereo not drawn),15.8 µM (active)
8,CC(C)(C)CC(=O)Nc1ccc(Nc2ccccc2)cc1,17.8 µM (active)
9,Fc1ccccc1CNc1ccc(Cl)cc1,11.2 µM (active)
10,Cc1cccc(Nc2nc(Cl)ncc2F)c1C,28.2 µM (active)
11,CC(=O)c1cccc(NC(=O)CCC2CCCC2)c1,28.2 µM (active)
12,Clc1ccc(CNc2ccccn2)cc1,15.8 µM (active)
13,O=C(NC12CC3CC(CC(C3)C1)C2)c1ccco1,14.1 µM (active)
14,O=C(CCSc1ccccc1)NC(=O)COC(=O)C1CCCCC1,35.5 µM (active)
15,Fc1ccc(NCc2ccccc2F)cc1Cl,14.1 µM (active)
16,CCC(CC)C(=O)Nc1ccc(Cl)c(Cl)c1,14.1 µM (active)
17,CC1CCCN(C(=O)Cc2cccc3ccccc23)C1 (stereo not drawn),31.6 µM (active)
18,O=C(CSc1nnnn1C1CCCCC1)Nc1nc2c(s1)CCCC2,31.6 µM (active)
19,N/C(Cc1ccc(Cl)cc1)=N\OC(=O)c1cccc2ccccc12,8.91 µM (active)

# Source: PubChem BioAssay AID489008 (National Center for Advancing Translational Sciences (NCATS), 2010)
